Experimental data taken from the supplement of paper PMC8728848.
The full list was thinned out, with the strongest signals kept by preference.

Tests used:
Assay in all cases: glycan array binding signal (z-score within array); higher = stronger binding
Settings in all cases: glycan notation: IUPAC condensed, linker removed
[1] = molecular target: Fuc(a1-2)Gal(b1-4)GlcNAc(b1-3)Gal(b1-4)GlcNAc
Method in brief: (§1)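 The Consortium for Functional Glycomics database supplied 3228 glycan arrays, of which those lacking an available protein sequence were dropped. The binding signal, a within-array Z-score, was averaged across arrays of the same protein sequence and across linkers. Negative scores can be read as non-binding.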

[2] = molecular target: Fuc(a1-2)Gal(b1-4)GlcNAc(b1-6)GalNAc
Method in brief: as §1

[3] = molecular target: Fuc(a1-2)[GalNAc(a1-3)]Gal
Method in brief: as §1

[4] = molecular target: Fuc(a1-2)[GalNAc(a1-3)]Gal(b1-3)GalNAc(b1-3)Gal(a1-4)Gal(b1-4)Glc
Method in brief: as §1

[5] = molecular target: Fuc(a1-2)[GalNAc(a1-3)]Gal(b1-4)[Fuc(a1-3)]GlcNAc
Method in brief: as §1

[6] = molecular target: Fuc(a1-3)[Gal3S(b1-4)]GlcNAc6S
Method in brief: as §1

[7] = molecular target: Gal(a1-3)Gal(b1-4)GlcNAc(b1-6)GalNAc
Method in brief: as §1

[8] = molecular target: Gal(a1-3)[Gal(a1-4)]Gal(b1-4)GlcNAc
Method in brief: as §1

[9] = molecular target: Gal(b1-3)GlcNAc(a1-3)Gal(b1-4)GlcNAc
Method in brief: as §1

[10] = molecular target: Gal(b1-3)GlcNAc(b1-2)Man(a1-3)[Gal(b1-3)GlcNAc(b1-2)Man(a1-6)]Man(b1-4)GlcNAc(b1-4)GlcNAc
Method in brief: as §1

[11] = molecular target: Gal(b1-3)GlcNAc(b1-2)Man(a1-3)[GlcNAc(b1-4)][Gal(b1-3)GlcNAc(b1-2)Man(a1-6)]Man(b1-4)GlcNAc(b1-4)GlcNAc
Method in brief: as §1

[12] = molecular target: Gal(b1-3)[GlcNAc(b1-6)]GalNAc
Method in brief: as §1

Gal(b1-4)GlcNAc(b1-2)Man = molecular target: Gal(b1-4)GlcNAc(b1-2)Man
Method in brief: as §1

[13] = molecular target: Gal(b1-4)GlcNAc(b1-2)Man(a1-3)Man(b1-4)GlcNAc(b1-4)GlcNAc
Method in brief: as §1

[14] = molecular target: Gal(b1-4)GlcNAc(b1-2)Man(a1-3)[Man(a1-6)]Man(b1-4)GlcNAc(b1-4)GlcNAc
Method in brief: as §1

[15] = molecular target: Gal(b1-4)GlcNAc(b1-3)Gal(b1-4)GlcNAc(b1-2)[Gal(b1-4)GlcNAc(b1-3)Gal(b1-4)GlcNAc(b1-6)]Man(a1-6)[Gal(b1-4)GlcNAc(b1-3)Gal(b1-4)GlcNAc(b1-2)Man(a1-3)]Man(b1-4)GlcNAc(b1-4)GlcNAc
Method in brief: as §1

[16] = molecular target: Gal(b1-4)GlcNAc(b1-3)Gal(b1-4)GlcNAc(b1-3)Gal(b1-4)GlcNAc(b1-3)Gal(b1-4)GlcNAc(b1-3)Gal(b1-4)GlcNAc(b1-2)Man(a1-3)[Gal(b1-4)GlcNAc(b1-3)Gal(b1-4)GlcNAc(b1-3)Gal(b1-4)GlcNAc(b1-3)Gal(b1-4)GlcNAc(b1-3)Gal(b1-4)GlcNAc(b1-2)Man(a1-6)]Man(b1-4)GlcNAc(b1-4)GlcNAc
Method in brief: as §1

[17] = molecular target: Gal(b1-4)GlcNAc(b1-3)Gal(b1-4)GlcNAc(b1-3)Gal(b1-4)GlcNAc(b1-3)Gal(b1-4)GlcNAc(b1-3)Gal(b1-4)GlcNAc(b1-2)[Gal(b1-4)GlcNAc(b1-3)Gal(b1-4)GlcNAc(b1-3)Gal(b1-4)GlcNAc(b1-3)Gal(b1-4)GlcNAc(b1-3)Gal(b1-4)GlcNAc(b1-6)]Man(a1-6)[Gal(b1-4)GlcNAc(b1-3)Gal(b1-4)GlcNAc(b1-3)Gal(b1-4)GlcNAc(b1-3)Gal(b1-4)GlcNAc(b1-3)Gal(b1-4)GlcNAc(b1-2)Man(a1-3)]Man(b1-4)GlcNAc(b1-4)[Fuc(a1-6)]GlcNAc
Method in brief: as §1

[18] = molecular target: Gal(b1-4)GlcNAc(b1-6)GalNAc
Method in brief: as §1

Gal3S(b1-4)Glc = molecular target: Gal3S(b1-4)Glc
Method in brief: as §1

Gal3S6S(b1-4)GlcNAc = molecular target: Gal3S6S(b1-4)GlcNAc
Method in brief: as §1

Gal6S(b1-4)GlcNAc6S = molecular target: Gal6S(b1-4)GlcNAc6S
Method in brief: as §1

GalNAc(a1-3)GalNAc = molecular target: GalNAc(a1-3)GalNAc
Method in brief: as §1

Glc(a1-6)Glc(a1-6)Glc = molecular target: Glc(a1-6)Glc(a1-6)Glc
Method in brief: as §1

[19] = molecular target: GlcNAc(b1-2)Gal(b1-3)GalNAc
Method in brief: as §1

[20] = molecular target: GlcNAc(b1-2)Man(a1-3)[GlcNAc(b1-2)Man(a1-6)]Man(b1-4)GlcNAc(b1-4)[Fuc(a1-6)]GlcNAc
Method in brief: as §1

[21] = molecular target: GlcNAc(b1-2)[GlcNAc(b1-4)]Man(a1-3)[GlcNAc(b1-4)][GlcNAc(b1-2)Man(a1-6)]Man(b1-4)GlcNAc(b1-4)GlcNAc
Method in brief: as §1

[22] = molecular target: GlcNAc(b1-3)Gal(b1-4)GlcNAc(b1-2)[GlcNAc(b1-3)Gal(b1-4)GlcNAc(b1-6)]Man(a1-6)[GlcNAc(b1-3)Gal(b1-4)GlcNAc(b1-2)Man(a1-3)]Man(b1-4)GlcNAc(b1-4)GlcNAc
Method in brief: as §1

[23] = molecular target: GlcNAc(b1-3)Gal(b1-4)GlcNAc(b1-3)Gal(b1-4)GlcNAc(b1-2)[GlcNAc(b1-3)Gal(b1-4)GlcNAc(b1-3)Gal(b1-4)GlcNAc(b1-6)]Man(a1-6)[GlcNAc(b1-3)Gal(b1-4)GlcNAc(b1-3)Gal(b1-4)GlcNAc(b1-2)Man(a1-3)]Man(b1-4)GlcNAc(b1-4)[Fuc(a1-6)]GlcNAc
Method in brief: as §1

[24] = molecular target: GlcNAc(b1-3)Gal(b1-4)GlcNAc(b1-6)[Gal(b1-3)]GalNAc
Method in brief: as §1

[25] = molecular target: GlcNAc(b1-4)GlcNAc(b1-4)GlcNAc
Method in brief: as §1

[26] = molecular target: Man(a1-2)Man(a1-3)[Man(a1-2)Man(a1-6)]Man(a1-6)[Man(a1-2)Man(a1-2)Man(a1-3)]Man(b1-4)GlcNAc(b1-4)GlcNAc
Method in brief: as §1

Man(a1-6)Man = molecular target: Man(a1-6)Man
Method in brief: as §1

[27] = molecular target: Neu5Ac(a2-3)Gal(b1-3)]Neu5Ac(a2-3)Gal(b1-4)]GlcNAc
Method in brief: as §1

[28] = molecular target: Neu5Ac(a2-3)Gal(b1-4)GlcNAc(b1-2)Man
Method in brief: as §1

[29] = molecular target: Neu5Ac(a2-3)Gal(b1-4)GlcNAc(b1-3)Gal(b1-4)GlcNAc(b1-6)[Gal(b1-3)]GalNAc
Method in brief: as §1

[30] = molecular target: Neu5Ac(a2-3)Gal(b1-4)GlcNAc(b1-6)GalNAc
Method in brief: as §1

[31] = molecular target: Neu5Ac(a2-3)Gal(b1-4)GlcNAc(b1-6)[Gal(b1-3)]GalNAc
Method in brief: as §1

[32] = molecular target: Neu5Ac(a2-3)Gal(b1-4)GlcNAc6S
Method in brief: as §1

[33] = molecular target: Neu5Ac(a2-3)Gal(b1-4)[Fuc(a1-3)]GlcNAc(b1-3)Gal(b1-4)GlcNAc
Method in brief: as §1

[34] = molecular target: Neu5Ac(a2-3)Gal(b1-4)[Fuc(a1-3)]GlcNAc6S
Method in brief: as §1

Neu5Ac(a2-3)GalNAc = molecular target: Neu5Ac(a2-3)GalNAc
Method in brief: as §1

[35] = molecular target: Neu5Ac(a2-3)GalNAc(b1-4)GlcNAc
Method in brief: as §1

[36] = molecular target: Neu5Ac(a2-6)Gal(b1-4)GlcNAc(b1-2)Man(a1-3)Man(b1-4)GlcNAc(b1-4)GlcNAc
Method in brief: as §1

[37] = molecular target: Neu5Ac(a2-6)Gal(b1-4)GlcNAc(b1-3)Gal(b1-3)GlcNAc
Method in brief: as §1

[38] = molecular target: Neu5Ac(a2-6)Gal(b1-4)GlcNAc(b1-3)Gal(b1-4)[Fuc(a1-3)]GlcNAc(b1-3)Gal(b1-4)[Fuc(a1-3)]GlcNAc
Method in brief: as §1

[39] = molecular target: Neu5Ac(a2-6)Gal(b1-4)GlcNAc(b1-3)[Neu5Ac(a2-6)Gal(b1-4)GlcNAc(b1-6)]GalNAc
Method in brief: as §1

[40] = molecular target: Neu5Ac(a2-6)Gal(b1-4)GlcNAc(b1-6)[Gal(b1-3)GlcNAc(b1-3)]Gal(b1-4)Glc
Method in brief: as §1

[41] = molecular target: Neu5Ac(a2-8)Neu5Ac(a2-8)Neu5Ac
Method in brief: as §1

Neu5Ac(b2-6)GalNAc = molecular target: Neu5Ac(b2-6)GalNAc
Method in brief: as §1

[42] = molecular target: Neu5Gc(a2-3)Gal(b1-4)GlcNAc(b1-3)Gal(b1-4)GlcNAc(b1-2)Man(a1-3)[Neu5Gc(a2-3)Gal(b1-4)GlcNAc(b1-3)Gal(b1-4)GlcNAc(b1-2)Man(a1-6)]Man(b1-4)GlcNAc(b1-4)GlcNAc
Method in brief: as §1

[43] = molecular target: Neu5Gc(b2-6)Gal(b1-4)GlcNAc
Method in brief: as §1

B1: EULS2 M4 (Oryza sativa) (protein)
chain: MVYCRANPNYAMTARNGAVVLAPANPKDEYQHWIKDMRWSTSIKDEEGYPAFALVNKATGQAIKHSLGQSHPVRLVPYNPEVMDESVLWTESRDVGNGFRCIRMVNNIYLNFDAFHGDKYHGGVRDGTDIVLWKWCEGDSLRWKIQPYYILEQKLISEEDLNSAVDHHHHHH
glycan array binding signal (z-score) [1]: -0.01
glycan array binding signal (z-score) [2]: -0.469
glycan array binding signal (z-score) [3]: -0.348
glycan array binding signal (z-score) [4]: -0.473
glycan array binding signal (z-score) [5]: -0.416
glycan array binding signal (z-score) [6]: -0.356
glycan array binding signal (z-score) [7]: 0.31
glycan array binding signal (z-score) [8]: 7
glycan array binding signal (z-score) [9]: -0.21
glycan array binding signal (z-score) [10]: -0.259
glycan array binding signal (z-score) [11]: 4.91
glycan array binding signal (z-score) [12]: -0.511
glycan array binding signal (z-score) (Gal(b1-4)GlcNAc(b1-2)Man): -0.202
glycan array binding signal (z-score) [13]: 2.57
glycan array binding signal (z-score) [14]: 7.18
glycan array binding signal (z-score) [15]: 6.97
glycan array binding signal (z-score) [16]: -0.273
glycan array binding signal (z-score) [17]: 4.92
glycan array binding signal (z-score) [18]: -0.124
glycan array binding signal (z-score) (Gal3S(b1-4)Glc): 0.203
glycan array binding signal (z-score) (Gal3S6S(b1-4)GlcNAc): -0.485
glycan array binding signal (z-score) (Gal6S(b1-4)GlcNAc6S): -0.349
glycan array binding signal (z-score) (GalNAc(a1-3)GalNAc): -0.218
glycan array binding signal (z-score) (Glc(a1-6)Glc(a1-6)Glc): 0.287
glycan array binding signal (z-score) [19]: -0.527
glycan array binding signal (z-score) [20]: -0.215
glycan array binding signal (z-score) [21]: -0.288
glycan array binding signal (z-score) [22]: 0.417
glycan array binding signal (z-score) [23]: -0.364
glycan array binding signal (z-score) [24]: -0.431
glycan array binding signal (z-score) [25]: -0.101
glycan array binding signal (z-score) [26]: -0.4
glycan array binding signal (z-score) (Man(a1-6)Man): 0.713
glycan array binding signal (z-score) [27]: -0.232
glycan array binding signal (z-score) [28]: 7.63
glycan array binding signal (z-score) [29]: -0.233
glycan array binding signal (z-score) [30]: -0.226
glycan array binding signal (z-score) [31]: -1.27
glycan array binding signal (z-score) [32]: 4.39
glycan array binding signal (z-score) [33]: 0.35
glycan array binding signal (z-score) [34]: -0.364
glycan array binding signal (z-score) (Neu5Ac(a2-3)GalNAc): 0.083
glycan array binding signal (z-score) [35]: 0.042
glycan array binding signal (z-score) [36]: -0.572
glycan array binding signal (z-score) [37]: 2.81
glycan array binding signal (z-score) [38]: 4.01
glycan array binding signal (z-score) [39]: 7.46
glycan array binding signal (z-score) [40]: -0.428
glycan array binding signal (z-score) [41]: -0.325
glycan array binding signal (z-score) (Neu5Ac(b2-6)GalNAc): 0.656
glycan array binding signal (z-score) [42]: -0.344
glycan array binding signal (z-score) [43]: -0.504
